Measured values as given in publication PMC12820563, “FoxP3 forms a head-to-head dimer in vivo and stabilizes its multimerization on adjacent microsatellites”.
Over roughly 16,000 sequences, “rpm ratio (pull-down/input)” has its median near 0.94; the highest 2% begin near 1.7. Many of the other results were omitted from the sample, so the highest values are more common in it than they were.

molecular target: T1, MBP-FoxP1dN (Mus musculus, UniProt P58462 326-579); assay: PD-seq (MBP pull-down with sequencing); 20 mM Tris-HCl pH 7.5, 100 mM NaCl, 1.5 mM MgCl2, 0.4 uM protein, 0.1 uM dsDNA library, 30 min, room temperature, amylose pull-down; high values mean tight binding; conditions: protein: recombinant; tags: His6-MBP; chain copies: 2; dsDNA, one strand shown
T1 sequence: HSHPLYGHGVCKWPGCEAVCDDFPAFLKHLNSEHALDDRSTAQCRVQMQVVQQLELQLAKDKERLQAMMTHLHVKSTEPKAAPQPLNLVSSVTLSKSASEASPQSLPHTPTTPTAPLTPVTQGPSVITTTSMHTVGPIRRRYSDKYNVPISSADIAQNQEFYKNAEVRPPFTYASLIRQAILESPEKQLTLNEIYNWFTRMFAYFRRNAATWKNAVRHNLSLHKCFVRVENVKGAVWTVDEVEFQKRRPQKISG
Procedure, shortened: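 Binding is reads-per-million enrichment of pull-down over input, with replicates pooled. It comes from 30 min room-temperature incubation in Tris pH 7.5 buffer with NaCl and MgCl2 of 0.4 µM His6-MBP-tagged, N-terminally truncated mouse FoxP3 or FoxP1 fragment from E. coli with 0.1 µM Klenow-filled degenerate double-stranded DNA library, followed by amylose resin capture, three washes and Illumina sequencing of the released DNA.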

Q: “GATGATTGTTCTCCCAGCTGATGAATTTTTATATTCGAGTAAACAAATTTTCCTAATCTTTCTGTTCAAGCGCCATCTAC” was tested. Which binding signal did it give?
A: Its binding signal is 1.1 RPM ratio (pull-down/input).

Q: Which binding signal does the source give for “GATGATTGTTCTCCCAGCTGATGAATTAGCCGTATCGAGTAAACAAATTTTCCTAATCTTTCTGTTCAAGCGCCATCTAC” here?
A: The binding signal was 0.934 RPM ratio (pull-down/input).

Q: “GATGATTGTTCTCCCAGCTGATGAATTACTGATTTCGAGTAAACAAATTTTCCTAATCTTTCTGTTCAAGCGCCATCTAC” was tested. Which binding signal did it give?
A: Its binding signal is 1.24 RPM ratio (pull-down/input).

Q: “GATGATTGTTCTCCCAGCTGATGAATTATCTGTCTCGAGTAAACAAATTTTCCTAATCTTTCTGTTCAAGCGCCATCTAC” was tested. Which binding signal did it give?
A: Its binding signal is 0.945 RPM ratio (pull-down/input).

Q: For “GATGATTGTTCTCCCAGCTGATGAATTGTTTCCCTCGAGTAAACAAATTTTCCTAATCTTTCTGTTCAAGCGCCATCTAC”, which binding signal is on record?
A: The binding signal was 1.41 RPM ratio (pull-down/input).

Q: For “GATGATTGTTCTCCCAGCTGATGAATTCGGGGCCTCGAGTAAACAAATTTTCCTAATCTTTCTGTTCAAGCGCCATCTAC”, which binding signal is on record?
A: Its binding signal is 0.744 RPM ratio (pull-down/input).

Q: How did the binding signal turn out when “GATGATTGTTCTCCCAGCTGATGAATTCCTACCGTCGAGTAAACAAATTTTCCTAATCTTTCTGTTCAAGCGCCATCTAC” was run?
A: Its binding signal is 0.731 RPM ratio (pull-down/input).

Q: Which binding signal does the source give for “GATGATTGTTCTCCCAGCTGATGAATTTTGCTATTCGAGTAAACAAATTTTCCTAATCTTTCTGTTCAAGCGCCATCTAC” here?
A: Its binding signal is 1.32 RPM ratio (pull-down/input).

Q: For “GATGATTGTTCTCCCAGCTGATGAATTATGTTATTCGAGTAAACAAATTTTCCTAATCTTTCTGTTCAAGCGCCATCTAC”, which binding signal is on record?
A: The binding signal was 2.18 RPM ratio (pull-down/input).

Q: With “GATGATTGTTCTCCCAGCTGATGAATTGTATACGTCGAGTAAACAAATTTTCCTAATCTTTCTGTTCAAGCGCCATCTAC” as the sequence, how does the binding signal read?
A: Its binding signal is 1.82 RPM ratio (pull-down/input).

Q: With “GATGATTGTTCTCCCAGCTGATGAATTAGTTTTATCGAGTAAACAAATTTTCCTAATCTTTCTGTTCAAGCGCCATCTAC” as the sequence, how does the binding signal read?
A: Its binding signal is 1.02 RPM ratio (pull-down/input).

Q: With “GATGATTGTTCTCCCAGCTGATGAATTTGATATGTCGAGTAAACAAATTTTCCTAATCTTTCTGTTCAAGCGCCATCTAC” as the sequence, how does the binding signal read?
A: Its binding signal is 1 RPM ratio (pull-down/input).

Q: With “GATGATTGTTCTCCCAGCTGATGAATTGTTTTAGTCGAGTAAACAAATTTTCCTAATCTTTCTGTTCAAGCGCCATCTAC” as the sequence, how does the binding signal read?
A: Its binding signal is 1.44 RPM ratio (pull-down/input).

Q: Which binding signal does the source give for “GATGATTGTTCTCCCAGCTGATGAATTGGTGTAATCGAGTAAACAAATTTTCCTAATCTTTCTGTTCAAGCGCCATCTAC” here?
A: Its binding signal is 1.49 RPM ratio (pull-down/input).

Q: Which binding signal does the source give for “GATGATTGTTCTCCCAGCTGATGAATTGTGATCGTCGAGTAAACAAATTTTCCTAATCTTTCTGTTCAAGCGCCATCTAC” here?
A: Its binding signal is 1.16 RPM ratio (pull-down/input).

Q: How did the binding signal turn out when “GATGATTGTTCTCCCAGCTGATGAATTTATCGCTTCGAGTAAACAAATTTTCCTAATCTTTCTGTTCAAGCGCCATCTAC” was run?
A: The binding signal was 1.1 RPM ratio (pull-down/input).

Q: “GATGATTGTTCTCCCAGCTGATGAATTTGTTCTTTCGAGTAAACAAATTTTCCTAATCTTTCTGTTCAAGCGCCATCTAC” was tested. Which binding signal did it give?
A: The binding signal was 1.3 RPM ratio (pull-down/input).

Q: Which binding signal does the source give for “GATGATTGTTCTCCCAGCTGATGAATTATTGAAATCGAGTAAACAAATTTTCCTAATCTTTCTGTTCAAGCGCCATCTAC” here?
A: The binding signal was 1.23 RPM ratio (pull-down/input).

Q: How did the binding signal turn out when “GATGATTGTTCTCCCAGCTGATGAATTATACAGCTCGAGTAAACAAATTTTCCTAATCTTTCTGTTCAAGCGCCATCTAC” was run?
A: Its binding signal is 1.03 RPM ratio (pull-down/input).

Q: “GATGATTGTTCTCCCAGCTGATGAATTTGTTTGCTCGAGTAAACAAATTTTCCTAATCTTTCTGTTCAAGCGCCATCTAC” was tested. Which binding signal did it give?
A: The binding signal was 2.43 RPM ratio (pull-down/input).

Q: “GATGATTGTTCTCCCAGCTGATGAATTACTAATGTCGAGTAAACAAATTTTCCTAATCTTTCTGTTCAAGCGCCATCTAC” was tested. Which binding signal did it give?
A: The binding signal was 1.28 RPM ratio (pull-down/input).

Q: “GATGATTGTTCTCCCAGCTGATGAATTATTTTTATCGAGTAAACAAATTTTCCTAATCTTTCTGTTCAAGCGCCATCTAC” was tested. Which binding signal did it give?
A: Its binding signal is 1.4 RPM ratio (pull-down/input).

Q: “GATGATTGTTCTCCCAGCTGATGAATTTTGTTGCTCGAGTAAACAAATTTTCCTAATCTTTCTGTTCAAGCGCCATCTAC” was tested. Which binding signal did it give?
A: Its binding signal is 1.79 RPM ratio (pull-down/input).

Q: For “GATGATTGTTCTCCCAGCTGATGAATTGCTGAGATCGAGTAAACAAATTTTCCTAATCTTTCTGTTCAAGCGCCATCTAC”, which binding signal is on record?
A: Its binding signal is 0.969 RPM ratio (pull-down/input).

Q: With “GATGATTGTTCTCCCAGCTGATGAATTAAGTCCTTCGAGTAAACAAATTTTCCTAATCTTTCTGTTCAAGCGCCATCTAC” as the sequence, how does the binding signal read?
A: The binding signal was 0.887 RPM ratio (pull-down/input).

Q: How did the binding signal turn out when “GATGATTGTTCTCCCAGCTGATGAATTGAATTTGTCGAGTAAACAAATTTTCCTAATCTTTCTGTTCAAGCGCCATCTAC” was run?
A: The binding signal was 0.98 RPM ratio (pull-down/input).

Q: How did the binding signal turn out when “GATGATTGTTCTCCCAGCTGATGAATTCATGTTATCGAGTAAACAAATTTTCCTAATCTTTCTGTTCAAGCGCCATCTAC” was run?
A: The binding signal was 1.78 RPM ratio (pull-down/input).
